Values without a mark were called inactive. Calls follow the shape of the dose curve; as a rule, active = well fitted curve in the direction sought with a large enough effect; inconclusive = small, poorly fitted or top-dose-only effect, or effect the other way, or another doubt; inactive = no such curve, though single readings can be large or run the other way.
Experiment: qHTS for Inhibitors of Cell Surface uPA Generation: Validation Assay (AID 493164);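 also: RAW 264.7 macrophage cells exposed to compound for 18 h; 0% is about no effect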
Details: mouse cells, plasminogen activation; series mostly up to 38.3 µM; activity change: at the top concentration
Description: NIH Chemical Genomics Center [NCGC]
NIH Molecular Libraries Probe Centers Network [MLPCN]
Assay Submitter (PI): Thomas Bugge
The overall objective of this project is to perform a quantitative high throughput screen (qHTS) to identify novel compounds that inhibit the generation of cell surface urokinase activity. The urokinase plasminogen activator (uPA) is one of the two primary endogenous systems that mediate plasminogen activation into plasmin. Members of this system, including uPA and its receptor (uPAR), are overexpressed in several malignant tumors. This system plays a major role in adhesion, migration, invasion and metastasis of cancer cells. Small molecule inhibitors of the uPA system will serve as probes to understand the molecular mechanisms of the uPA cascade and better understanding the microenvironmental circumstances that facilitate the activation of plasminogen by uPA, and finally may provide novel candidate agents for anticancer drug therapy.
[…] […] Upon inhibition of the uPA activation cascade, the subsequent cell surface uPA activity-dependent translocation of LF into the cytoplasm is inhibited. ATP-Lite is used to measure intracellular ATP concentrations, which remain increased if LF entry into the cytoplasm is inhibited. This validation assay was performed using a small set of validation compounds.
uPA assay protocol summary:
RAW 264.7 cells were maintained in DMEM medium (Invitrogen, Carlsbad, CA) at 37C under a humidified atmosphere containing 5% CO2 and 95% air. The medium contained 10% FBS, 1 mM sodium pyruvate and 50 U/ml penicillin/streptamycin (Invitrogen, Carlsbad, CA). All compounds were screened as 7-point titration from 2.45 nM to 38.3 uM final concentration. The assay was performed in 1536-well format plate as follows:
1.Dispensing RAW 264.7 cells into 1536-well, white walled tissue culture plates at a density of 4000 cells/well (4 uL).
2.Incubation at 37 C in a 5% CO2 incubator overnight.
3.Serially diluting compounds (1:5 serial dilution; 0.0024 uM to […] final concentration) in 23 nl DMSO.
5.Incubating the compound and reagent-treated plates for 18 hours at 37 C in a 5% CO2 incubator.
6.Adding ATP-Lite (3 ul).
7.Reading plates by ViewLux with an exposure length of 5 seconds.

Compared with `CC(N)(Cc1ccc(O)cc1)C(=O)O` (stereo not given), `C[C@](Cc1ccc(O)c(O)c1)(NN)C(=O)O` is higher in “activity change” value: 0.232% for the first, 0.567% for the second.

First: CNCCNS(=O)(=O)c1cccc2cnccc12
Second: Clc1nccc2c1ccc1ccccc12
The “activity change” value of the first is lower: -2.01% for the first, 1.37% for the second.

Going from `C[C@H]1CC2C3CCC4=CC(=O)C=C[C@]4(C)[C@@]3(Cl)[C@@H](O)C[C@]2(C)[C@@]1(O)C(=O)CO` (stereo not given in full) to `C[C@]12C=CC(=O)C=C1CC[C@@H]1C2=CC[C@]2(C)[C@@H](C(=O)CN3CCN(c4cc(N5CCCC5)nc(N5CCCC5)n4)CC3)CC[C@@H]12`, the “activity change” value falls from 1.11% to 0.647%.

Going from `CCCCOC(=O)NS(=O)(=O)c1sc(CC(C)C)cc1-c1ccc(Cn2c(CC)nc3c(C)cc(C)nc32)cc1` to `CCCOC(=O)c1c(-c2ccccc2)nc(CC)c(C(=O)SCC)c1CCC`, the “activity change” value falls from 0.726% to -0.382%.

Going from `NCC(O)C1CCCCCCC1` (stereo not given) to `NC1(C(=O)O)CCCCC1`, the “activity change” value falls from 0.859% to -1.36%.

Going from `NC(Cc1cccc(-c2ccccc2CP(=O)(O)O)c1)C(=O)O` (stereo not given) to `CCCN(CCc1ccccc1)C1CCc2c(O)cccc2C1` (stereo not given), the “activity change” value falls from -0.603% to -1.29%.

Compared with `CC(C)(C)NCC(O)COc1cccc2[nH]c(=O)[nH]c12` (stereo not given), `O=[N+]([O-])c1cccc2cn[nH]c12` is higher in “activity change” value: -0.542% for the first, 0.291% for the second.

Going from `Nc1ncnc2c1ncn2C1CCCC1` to `O=C(c1ccc2c(c1)OCCO2)N1CCCCC1`, the “activity change” value rises from 0.0951% to 0.29%.

First: O=c1cc(-c2ccccc2)[nH]c2nc(Cl)ccc12
Second: O=c1oc(Cl)c(Cl)c2ccccc12
The “activity change” value of the first is higher: 1.16% for the first, 0.489% for the second.

Compared with `CN(C)S(=O)(=O)c1ccc2c(c1)/C(=C/c1cc3c([nH]1)CCCC3)C(=O)N2`, `CN1CCC2(CCN3CCc4c(oc5ccccc45)C3C2)N(C)C1=O` (stereo not given) is lower in “activity change” value: 2.62% for the first, 0.782% for the second.

Compared with `C=CCN1CCc2c(cc(O)c(O)c2Br)[C@@H](c2ccccc2)C1`, `CN1Cc2sccc2C(c2ccc(O)c(O)c2)C1` (stereo not given) is lower in “activity change” value: 1.31% for the first, 0.625% for the second.

First: CCCn1c(=O)c2c(ncn2C)n(CCC)c1=O
Second: CCn1c(=O)[nH]c2cc(Cl)c(Cl)cc21
The “activity change” value of the first is higher: 0.413% for the first, -1.13% for the second.

Going from `Fc1ccc(CN(C2=NCCN2)c2c(Cl)cccc2Cl)cc1` to `CC(=O)NNC(=O)N1Cc2ccccc2Oc2ccc(Cl)cc21`, the “activity change” value rises from -1.54% to 0.416%.

Compared with `O=C(O)Cc1ccc(O)c(O)c1`, `Oc1cc(O)c2c(c1)O[C@H](c1ccc(O)c(O)c1)[C@@H](O)C2` is higher in “activity change” value: -0.872% for the first, -0.668% for the second.

Compared with `COc1ccc2c(c1)CCC1C2CC[C@@]2(C)C1CC[C@@H]2NCCCCCCN1C(=O)C=CC1=O` (stereo not given in full), `CC(C)C[C@H](NC(=O)C1OC1C(=O)O)C(=O)NCCCCN=C(N)N` (stereo not given in full) is higher in “activity change” value: -1.33% for the first, 0.882% for the second.

Going from `NC(N)=NC(N)=Nc1ccccc1` to `O=C(O)c1ccccc1Nc1ccccc1`, the “activity change” value falls from 0.75% to -0.91%.

Going from `CC#CCOC(=O)c1c(C)nc2sc3c(c2c1N)CCC(O)C3` (stereo not given) to `N=C(N)c1ccc(N)cc1`, the “activity change” value falls from 2.35% to -0.633%.

Compared with `S=C(S)N1CCCC1`, `O=C(O)C1=CC(=C(c2ccc(O)c(C(=O)O)c2)c2ccc(O)c(C(=O)O)c2)C=CC1=O` is lower in “activity change” value: 1.98% for the first, -0.44% for the second.

First: NCC(O)(CS(=O)(=O)O)c1ccc(Cl)cc1 (stereo not given)
Second: CCCc1c(-c2ccc(O)cc2)nn(-c2ccc(O)cc2)c1-c1ccc(O)cc1
The “activity change” value of the first is lower: 0.162% for the first, 0.232% for the second.

Going from `N#CC(=C(\N)Sc1ccccc1N)/C(C#N)=C(/N)Sc1ccccc1N` to `C=CC[C@H](N)C(=O)O`, the “activity change” value falls from 1.53% to -0.649%.

— PubChem BioAssay (NCATS)
